Only some compounds are listed: those with a hit (about 2.9% of all), similar ones and a draw of the others.
Glyco luc inh – N-linked glycosylation inhibition | AID 588692 | 360,000 tested, 0.23% active | reporter increase, % at 12.5 µM | D54 ERlucT glycosylation luciferase reporter, 24 h; percent of 100 nM tunicamycin response;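 active = mean luciferase reporter signal, scaled so untreated is 0 and the glycosylation-blocking control 100, at or above a set limit in every replicate; inconclusive = mean reaches the limit but not every replicate does; inactive = mean below the limit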;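 also: luciferase carries N-glycosylation sites so blocking glycosylation raises the light; 0% = median of neutral control wells and 100% = median of 100 nM tunicamycin wells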
MITF TRPM1 HTS – MITF TRPM1 promoter activation in melanoma cells | activation, % at 12.5 µM | AID 588334 | 300,000 tested, 0.75% active | SK-MEL-5 TRPM1-promoter luciferase, 24 h; % of positive control, neutral wells = 0;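 active = mean activation of at least 80% with every replicate also reaching 80%; inconclusive = mean reaches 80% but some replicate falls short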;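 also: 0% = neutral control wells and 100% = parthenolide positive control wells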
esBAF inh – inhibitors of esBAF chromatin remodeling in mouse ES cells. Bmi1-luciferase knock-in reporter, 24 h; 100% = twice the neutral-well signal. reporter increase, % at 12.5 µM. 350,000 tested, 2% active. AID 602393; in the data active = activation above about 40%; inconclusive = no clear call, values can overlap the other calls;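 also: 0% = median of the plate's neutral control wells and 100% = double that signal; a rise in the Bmi1 reporter signal indicates esBAF inhibition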
Vif inh – blocks HIV Vif function. HEK293T cells, Vif self-association by quenched fluorescence, imaging, 24 h. inhibition, % at 7.49 µM. 340,000 tested, 0.35% active. AID 602346; in the data active = inhibition above about 50%, passing the limit was not always enough; inconclusive = no clear call, values can overlap the other calls; inactive = below about 31%
PvdQ acylase – P. aeruginosa PvdQ acylase inhibition. inhibition, % at 10 µM. AID 488965. purified PvdQ acylase, fluorescence plate reader. 340,000 tested, 0.063% active; in the data active = inhibition above about 30%, passing the limit was not always enough; inconclusive = no clear call, values can overlap the other calls;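 also: 0% = vehicle neutral wells and 100% = reference inhibitor wells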
Wnt act – activates Wnt/beta-catenin signaling in a reporter cell assay; activator, plate reader; activation, % at 9.35 µM; 300,000 tested, 1.2% active; AID 743398; in the data active = activation above about 30%, passing the limit was not always enough; inconclusive = no clear call, values can overlap the other calls;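 also: 0% = neutral control wells and 100% = positive control wells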
* = called active by the depositor; ? = inconclusive; / = no result given.

SMILES | Glyco luc inh | MITF TRPM1 HTS | esBAF inh | Vif inh | PvdQ acylase | Wnt act
CCCCN(CC)C(=O)c1cc2cc3ccc(OC)cc3nc2o1 | -2 | 73 | 88* | / | 9 | 58*
COc1ccc(/C=N/NC(=O)c2ccc(COc3ccccc3Cl)o2)c(OC)c1C | 43* | -9 | / | -6 | -3 | /
CN(Cc1ccccc1)C(=O)C1CCN(S(=O)(=O)c2ccc3nc4c(c(C(=O)O)c3c2)CCCC4)CC1 | -1 | -8 | -2 | 69* | 2 | 0
COc1ccc(NC(=O)Nc2ccc3c(c2)[C@H]2C[C@H](CC(=O)N(C)C)O[C@@H](CO)[C@H]2O3)cc1 | / | / | 4 | / | / | /
COc1ccc(NC(=O)C23CCC(C)(C(=O)O2)C3(C)C)cc1 (stereo unspecified) | 2 | -1 | -8 | -1 | -16 | /
O=c1[nH]c(-c2ccncc2)nc2ccccc12 | 2 | -12 | 1 | / | -9 | -8
CCCOc1ccc(-c2nc(N3CCN(C)CC3)c3ccccc3n2)cc1 | -6 | 125* | 22 | 3 | -7 | 46*
O=C(Nc1ccc2c(c1)oc1ccccc12)C1CC1 | 1 | / | 59* | 4 | -4 | 0
O=C(C[C@H]1C=C[C@H](NC(=O)c2ccccn2)[C@H](CO)O1)NCc1cccc(F)c1 | / | / | -5 | / | / | /
O=[N+]([O-])c1cccnc1NCCNc1ncc(C(F)(F)F)cc1Cl | -1 | 101* | 48* | -10 | 6 | /
COc1cc(CNc2ccc3[nH]c(=O)[nH]c3c2)ccc1OCc1ccc(F)cc1 | -4 | / | 26 | -1 | -10 | -1
O=C(O)CC(c1ccc(Cl)cc1)N1Cc2ccccc2C1=O (stereo unspecified) | 0 | -4 | -10 | 2 | -13 | -1
CCNC(=S)NNC(=O)c1csc(C(C)C)c1 | 1 | 24 | 50* | 3 | -12 | 20
Cc1noc(C)c1-c1ccc(C(=O)NCc2ccccc2)c2occc12 | 9 | / | 18 | 2 | / | 9
CO[C@H]1CN(C)C(=O)c2ccc(NC(=O)C3CCOCC3)cc2OC[C@@H](C)N(C)C[C@H]1C | / | / | 1 | / | / | /
CN(C)C(CNC(=O)CSc1nc2sc3c(c2c(=O)n1C)CCCC3)c1ccccc1 (stereo unspecified) | 33* | 5 | 0 | -2 | 7 | -2
CC(=O)Nc1ccc(-c2csc(NC(=O)CCNC(=O)c3ccco3)n2)cc1 | 4 | 3 | 2 | -8 | -2 | 0
Cc1cccc(NC(=O)c2cc(-c3cc(Cl)ccc3O)n[nH]2)c1 | 2 | 108* | 71* | -3 | -4 | /
c1ccc(-c2noc(C34CC5CC(CC(C5)C3)C4)n2)nc1 | -2 | 44 | 53* | / | -7 | /
O=C(Nc1ccc(C(F)(F)F)cc1)c1ccc2ncsc2c1 | -1 | / | 58* | -12 | 1 | 12
CCn1c(COc2cccc(OC)c2)nnc1SCC(=O)NC1CCCC1 | -1 | 6 | 4 | 51* | -16 | -3
C[C@H](CO)N1C[C@H](C)[C@H](CN(C)CC2CC2)Oc2cc(-c3ccccc3F)ccc2S1(=O)=O | / | / | -11 | / | / | /
Fc1ccc(NCc2cn3ccccc3n2)cc1 | 5 | 63 | ? | 17 | 4 | /
CCOc1ccc(C(=O)NCc2ccccn2)cc1 | 0 | 40 | 8 | -6 | 5 | 2
CC(C)NC[C@@H]1[C@@H](c2ccc(C3=CCCCC3)cc2)[C@H](CO)N1C(=O)NC(C)C | / | / | -4 | / | / | /
SMILES | Glyco luc inh | MITF TRPM1 HTS | esBAF inh | Vif inh | PvdQ acylase | Wnt act
COc1ccc(CCNC(=O)c2c(C)nn(CC(C)C)c2Cl)cc1 | 4 | 2 | 3 | -5 | 8 | 0
Cc1nc2ccccn2c1C(=O)NN | -8 | -7 | / | 1 | 3 | /
Cc1cccc(S(=O)(=O)N2C[C@@H]3[C@H](c4ccccc42)[C@H](CO)N3Cc2ccc3c(c2)OCO3)c1 | / | / | -6 | / | / | /
C[C@@H]1CN([C@H](C)CO)C(=O)Cc2cc(NS(=O)(=O)c3cccs3)ccc2O[C@@H]1CN(C)S(=O)(=O)c1ccccc1 | / | / | 1 | / | / | /
COc1cccc(N=Nc2c(C)[nH]n(-c3ccccc3)c2=O)c1 | 0 | / | 35 | 1 | 2 | -1
CCC(C)(C)C(=O)Nc1nnc(CCc2ccccc2)s1 | -2 | 61 | 62* | -2 | 0 | 15
Cc1nc(-c2ccc(NC(=O)CC(C)C)cc2)cs1 | -6 | 92* | / | -10 | -1 | 37*
COCCNC(=O)C[C@H]1C[C@H]2c3cc(NC(=O)c4ccc5c(c4)OCO5)ccc3O[C@H]2[C@@H](CO)O1 | / | / | -5 | / | / | /
NC(=O)CC(NC(=O)c1ccc(Br)cc1)c1ccc(NC2CCCCC2)c([N+](=O)[O-])c1 (stereo unspecified) | 24 | 20 | -13 | -1 | -15 | -3
COc1nc(-c2ccccc2)ccc1-c1noc(-c2ccco2)n1 | 1 | / | 76* | 1 | -11 | /
CCC1(CC)Nc2ccccc2C(=O)N1c1ccc(NC(C)=O)cc1 | -1 | 9 | 6 | 8 | 3 | 9
O=C(Nc1cccc2ccccc12)c1ccc(OC(=S)N2CCOCC2)cc1 | -12 | 42 | 45* | -10 | -13 | 15
COc1ccc(/C=C/C(=O)c2c(C)nc3ccccn23)cc1 | -1 | / | 69* | -10 | -13 | /
Cc1ccc(N2CCN(C(=O)c3cc(COc4c(C)cccc4C)on3)CC2)c(C)c1 | 0 | 5 | 0 | 11 | -13 | 1
Cc1ccccc1C(=O)c1cccn1CC(=O)NCc1ccccc1Cl | -3 | 57 | 57* | -8 | 9 | 8
CCOC(=O)c1cnc2c(-c3cccc(Br)c3)cnn2c1C | 2 | 58 | / | -18 | 2 | 6
Cc1nc(Nc2ccccc2)sc1C(=O)Nc1ccccc1 | 1 | 62 | / | 0 | -10 | 15
CCOC(=O)c1cc2[nH]c3ccccc3c2[n+](-c2ccc([N+](=O)[O-])cc2)c1N | 46* | -2 | -13 | -2 | -26 | 7
CC1CCN(C(=O)CSc2nc3ccccc3s2)CC1 | -1 | 38 | 33 | -7 | -10 | 42*
Nc1c(N(CCO)C(=O)COc2ccc(Cl)cc2)c(=O)[nH]c(=O)n1Cc1ccccc1 | -2 | -2 | / | / | -19 | -2
O=C(O)c1ccc(/C=C2\CCCc3c2nc2ccccc2c3C(=O)O)cc1 | 3 | -8 | -2 | -5 | -7 | 0
CC(=O)C(C)Oc1ccc2c3c(c(=O)oc2c1)CCCC3 (stereo unspecified) | 2 | / | 31 | 0 | 3 | /
CCOc1ccc(C(=O)N(CC(=O)Nc2cccc(C)c2C)CC2CCCO2)cc1OC (stereo unspecified) | 1 | 0 | -8 | -2 | -4 | 51*
COc1cccc(-c2cnc3c(c2)C(=O)N([C@@H](C)CO)C[C@H](C)[C@H](CN(C)Cc2ccncc2)O3)c1 | / | / | -5 | / | / | /
OC1CCN(c2c3c(nc4cc(-c5cccc(F)c5)nn24)CCCC3)CC1 | -1 | 88* | 104* | -3 | 3 | 5
Cc1nc(Sc2nnnn2C)c2c3c(sc2n1)CCC3 | -1 | -86 | 7 | 97* | -4 | -1
